Test results published in PubChem BioAssay AID1159580 (chemical genetic matrix, 2015).
Values joined by “and” are separate entries in the source; they are usually repeats but may differ in a detail not shown here. Equal values may be shown once. Hit rate of the full screen: of about 5,500 compounds, about 2,000 (36%) were called active. Another 18% or so got no clear call; they are omitted. Cut-off read from the data, not from the text of the source: active = normalized growth mostly below about 0.91 (no sharp cut-off); inconclusive = no clear call, values can overlap the other calls; inactive = mostly above about 0.92. The list shows a part of the results.

Experiment: chemical genetic growth profiling, strain panel (AID 1159580);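 note: tested at 20 µM; growth read once vehicle control cultures reached saturation at 30 °C; 1 = growth at the plate median or of vehicle wells; lower values mean less growth of the strain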
Details: S. cerevisiae deletion strains, growth OD

Measured: normalized growth

O=C1C=CC(=C(c2ccc(O)cc2)c2ccc(O)cc2)C=C1
inactive: locus YAL013W, strain DEP1, stronger effect = lower value 0.985 | locus YAL021C, strain ccr4, stronger effect = lower value 1 | locus YAL026C, strain drs2, stronger effect = lower value 0.972 | locus YAL030W, strain snc1, stronger effect = lower value 1 | locus YBL061C, strain skt5, stronger effect = lower value 0.982 | locus YBR009C, strain hhf1, stronger effect = lower value 0.981 | locus YBR021W, strain FUR4, stronger effect = lower value 0.992 | locus YBR023C, strain chs3, stronger effect = lower value 0.968 | locus YBR171W, strain sec66, stronger effect = lower value 0.968 | locus YBR229C, strain ROT2, stronger effect = lower value 0.991 | locus YBR231C, strain swc5, stronger effect = lower value 0.987 | locus YBR279W, strain paf1, stronger effect = lower value 0.99 | locus YCL011C, strain gbp2, stronger effect = lower value 0.972 | locus YCL016C, strain dcc1, stronger effect = lower value 1.01 | locus YCL029C, strain bik1, stronger effect = lower value 0.99 | locus YCL069W, strain vba3, stronger effect = lower value 0.959 | locus YCR088W, strain abp1, stronger effect = lower value 0.975 | locus YDL005C, strain med2, stronger effect = lower value 0.977 | locus YDL035C, strain GPR1, stronger effect = lower value 1 | locus YDL040C, strain nat1, stronger effect = lower value 0.991 | locus YDL074C, strain BRE1, stronger effect = lower value 1.06 | locus YDL101C, strain DUN1, stronger effect = lower value 1 | locus YDL134C, strain PPH21, stronger effect = lower value 0.998 | locus YDL185W, strain tfp1, stronger effect = lower value 1 | locus YDL192W, strain arf1, stronger effect = lower value 0.982 | locus YDR001C, strain nth1, stronger effect = lower value 0.975 | locus YDR069C, strain doa4, stronger effect = lower value 0.952 | locus YDR101C, strain arx1, stronger effect = lower value 0.995 | locus YDR137W, strain rgp1, stronger effect = lower value 0.988 | locus YDR150W, strain NUM1, stronger effect = lower value 1.01 | locus YDR159W, strain sac3, stronger effect = lower value 0.972 | locus YDR162C, strain NBP2, stronger effect = lower value 1.01 | locus YDR195W, strain ref2 0.927 | locus YDR297W, strain sur2, stronger effect = lower value 0.987 | locus YDR318W, strain mcm21, stronger effect = lower value 0.982 | locus YDR334W, strain swr1, stronger effect = lower value 0.962 | locus YDR335W, strain msn5, stronger effect = lower value 0.968 | locus YDR388W, stronger effect = lower value 0.972 | locus YDR392W, strain spt3, stronger effect = lower value 0.986 | locus YDR502C, strain sam2, stronger effect = lower value 1 | locus YEL003W, strain gim4, stronger effect = lower value 0.974 | locus YEL037C, strain rad23, stronger effect = lower value 0.973 | locus YEL061C, strain CIN8 (second series), stronger effect = lower value 0.938 | locus YEL061C, strain CIN8, stronger effect = lower value 1.01 | locus YER015W, strain faa2, stronger effect = lower value 0.99 | locus YER016W, strain bim1, stronger effect = lower value 0.983 | locus YER110C, stronger effect = lower value 0.976 | locus YER111C, strain swi4, stronger effect = lower value 0.969 | locus YER155C, strain BEM2 (second series), stronger effect = lower value 1.01 | locus YER155C, strain BEM2, stronger effect = lower value 0.997 | locus YER167W, strain BCK2, stronger effect = lower value 0.993 | locus YFR010W, strain ubp6, stronger effect = lower value 0.945 | locus YGL078C, strain dbp3, stronger effect = lower value 0.994 | locus YGL086W, strain mad1, stronger effect = lower value 0.986 | locus YGL167C, strain pmr1, stronger effect = lower value 0.994 | locus YGL173C, strain kem1, stronger effect = lower value 0.98 | locus YGL227W, strain vid30, stronger effect = lower value 0.971 | locus YGL240W, strain doc1, stronger effect = lower value 0.983 | locus YGL248W, strain PDE1, stronger effect = lower value 0.991 | locus YGL253W, strain hxk2, stronger effect = lower value 0.967 | locus YGR078C, strain PAC10, stronger effect = lower value 1.03 | locus YGR135W, strain pre9, stronger effect = lower value 1 | locus YGR229C, strain SMI1, stronger effect = lower value 1.02 | locus YGR252W, strain gcn5, stronger effect = lower value 0.97 | locus YHR013C, strain ard1, stronger effect = lower value 0.985 | locus YHR027C, strain rpn1, stronger effect = lower value 1 | locus YHR030C, strain SLT2, stronger effect = lower value 0.994 and 1.04 | locus YHR079C, strain IRE1 (second series), stronger effect = lower value 0.989 | locus YHR079C, strain IRE1, stronger effect = lower value 1.05 | locus YHR094C, strain hxt1, stronger effect = lower value 0.989 | locus YHR129C, strain ARP1, stronger effect = lower value 0.994 | locus YHR142W, strain chs7, stronger effect = lower value 0.962 | locus YHR200W, strain rpn10, stronger effect = lower value 0.988 | locus YIL066C, strain RNR3, stronger effect = lower value 0.992 | locus YIL073C, strain SPO22, stronger effect = lower value 0.976 | locus YIL125W, strain kgd1, stronger effect = lower value 0.995 | locus YIR030C, strain dcg1, stronger effect = lower value 0.986 | locus YJL092W, strain hpr5, stronger effect = lower value 0.953 | locus YJL095W, strain BCK1 (second series), stronger effect = lower value 0.975 | locus YJL095W, strain BCK1, stronger effect = lower value 1.03 and 1.02 | locus YJL115W, strain asf1, stronger effect = lower value 0.966 | locus YJL129C, strain trk1, stronger effect = lower value 0.965 | locus YJL134W, strain LCB3, stronger effect = lower value 0.994 | locus YJL154C, strain vps35, stronger effect = lower value 0.98 | locus YJL164C, strain tpk1, stronger effect = lower value 1 | locus YJL166W, strain qcr8, stronger effect = lower value 0.984 | locus YJL168C, strain set2, stronger effect = lower value 0.98 | locus YJL187C, strain SWE1 (second series), stronger effect = lower value 0.998 | locus YJL187C, strain SWE1, stronger effect = lower value 0.993 | locus YJR043C, strain POL32, stronger effect = lower value 1.04 | locus YJR066W, strain TOR1, stronger effect = lower value 0.979
